# In PubChem BioAssay (NCATS):
# Inconclusive results are not listed. Entries that show only a call come without a potency. A number with no mark means an inactive call. Activity calls are given as the source filed them. Calls come from the whole dose curve; as a rule, active = well fitted curve in the direction sought with a large enough effect; inconclusive = small, poorly fitted or top-dose-only effect, or another doubt; inactive = no such curve, though single readings can be large; an effect the other way counts as inactive or inconclusive.
# What was measured:
# [1] = test system: Zika virus NS2B-NS3 protease; test: Primary screen GU AMC qHTS for Zika virus inhibitors (AID 1347154); note: nearly all actives have a fitted effect of over 70% in size
# Method in brief: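 Unlinked Zika NS2B hydrophilic domain–NS3 protease complex at 25 nM in 10 mM Tris-HCl pH 8.0, 0.01% Tween 20, with an AMC peptide substrate. Fluorescence change (340/450 nm) over 15 min at room temperature, normalized to controls, fitted to 4-parameter Hill.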
# [2] = test system: Zika virus NS2B-NS3 protease (unlinked complex); test: Primary screen GU Rhodamine qHTS for Zika virus inhibitors: Unlinked NS2B-NS3 protease assay (AID 1347159); note: nearly all actives have a fitted effect of over 60% in size; note: potency is the fitted concentration of half-maximal effect
# Method in brief: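 Noncovalent NS2B hydrophilic domain/NS3 protease complex (25 nM final) in 10 mM Tris-HCl pH 8.0, 0.01% Tween 20, preincubated 15 min with compounds (up to 114 microM), then 1.5 microM Rhodamine110 substrate. Fluorescence change over 15 min fitted to 4-parameter Hill.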
# [3] = test system: Zika virus NS2B-NS3 protease (linked construct); test: Primary screen NINDS Rhodamine qHTS for Zika virus inhibitors (AID 1347160); note: nearly all actives have a fitted effect of over 55% in size
# Method in brief: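 Purified NS2B-NS3 protease with the NS2B hydrophilic domain joined by a flexible linker (25 nM) in 10 mM Tris-HCl pH 8.0, 0.01% Tween 20, preincubated 15 min at RT with compound; Rhodamine110 peptide substrate 1.5 µM; fluorescence change over 15 min; 4-parameter Hill fit.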
# [4] = Confirmatory screen GU Rhodamine qHTS for Zika virus inhibitors qHTS (AID 1347157); settings: purified enzyme assay, Rhodamine110 substrate fluorescence, 15 min; note: potency is the fitted concentration of half-maximal effect; nearly all actives have a fitted effect of over 70% in size
# Method in brief: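 Compounds, tested up to 114 microM, were incubated for 15 minutes with 25 nM unlinked NS2B-NS3 protease at pH 8.0. Cleavage of 1.5 microM Rhodamine110 substrate was then followed by fluorescence for 15 minutes.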
# [5] = Confirmatory screen NINDS Rhodamine qHTS for Zika virus inhibitors (AID 1347161); settings: purified enzyme assay, Rhodamine110 substrate fluorescence, 15 min; note: potency is the fitted concentration of half-maximal effect; nearly all actives have a fitted effect of over 60% in size
# Method in brief: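 Purified linked NS2B-NS3 protease (NS2B hydrophilic domain joined to NS3 protease by flexible linker), 25 nM in 10 mM Tris-HCl pH 8.0, 0.01% Tween 20. Compounds titrated, 15 min preincubation at room temperature; 1.5 microM Rhodamine110 substrate, FITC fluorescence change over 15 min.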
structure (smiles),measurement,setting,value
Cc1cccc(Nc2cc(Cl)nc(SCC(=O)O)n2)c1C,Potency,[1],inactive
same,Potency,[2],inactive
COc1ccc2[nH]c(S(=O)Cc3ncc(C)c(OC)c3C)nc2n1 (stereo not given),Potency,[1],inactive
same,Potency,[2],inactive
same,Potency,[3],inactive
O=C(O)c1ccccc1-c1ccc(C(F)(F)F)cc1,Potency,[1],inactive
NC1CCN(c2cccc(Cl)n2)CC1,Potency,[1],inactive
CC[N+](CC)(CC)CCOc1ccc(/C=C/c2ccccc2)cc1,Potency,[1],inactive
O=C1Nc2ccc(Cl)cc2[C@@](C#CC2CC2)(C(F)(F)F)O1,Potency,[2],44.7 µM (active)
same,Potency,[3],inactive
CC(C)(C)C(=O)C(Oc1ccc(Cl)cc1)n1ccnc1 (stereo not given),Potency,[1],inactive
same,Potency,[2],inactive
same,Potency,[3],inactive
Cn1c(=O)c2c(ncn2CC2OCCO2)n(C)c1=O,Potency,[1],inactive
same,Potency,[2],inactive
same,Potency,[3],inactive
O=c1cc(CO)occ1O,Potency,[1],inactive
C[C@@H]1C[C@H]2[C@@H]3C[C@H](F)C4=CC(=O)C=C[C@]4(C)[C@@]3(F)[C@@H](O)C[C@]2(C)[C@@]1(O)C(=O)CO,Potency,[1],inactive
same,Potency,[2],inactive
same,Potency,[3],inactive
Cc1ccc2nc(N)[nH]c(=O)c2c1Sc1ccncc1,Potency,[1],inactive
same,Potency,[2],inactive
same,Potency,[3],inactive
CN1CCOC(c2ccccc2)c2ccccc2C1 (stereo not given),Potency,[1],inactive
same,Potency,[2],inactive
same,Potency,[3],inactive
CCOc1nc2cccc(C(=O)O)c2n1Cc1ccc(-c2ccccc2-c2nn[nH]n2)cc1,Potency,[1],inactive
same,Potency,[2],inactive
same,Potency,[3],inactive
C[C@@H]1CN(c2c(F)c(F)c3c(=O)c(C(=O)O)cn(C4CC4)c3c2F)C[C@H](C)N1,"activity change, negative = inhibition",[2],-12.9% [at 19.1 µM]
same,outcome,[3],inactive [at 10.7 µM]
Nc1ccc(S(=O)(=O)Nc2ccc(Cl)nn2)cc1,Potency,[1],inactive
CCOc1ccc2ccccc2c1C(=O)N[C@@H]1C(=O)N2[C@@H]1SC(C)(C)[C@@H]2C(=O)O,Potency,[1],inactive
same,Potency,[2],inactive
same,Potency,[3],inactive
CCCCOc1cc(C(=O)OCCN(CC)CC)ccc1N,Potency,[1],inactive
same,Potency,[2],inactive
same,Potency,[3],inactive
CS(=O)(=O)c1ccc([C@@H](O)[C@@H](CF)NC(=O)C(Cl)Cl)cc1,Potency,[1],inactive
same,Potency,[2],inactive
same,Potency,[3],inactive
CCOC(=O)[C@H](CCc1ccccc1)N[C@@H](C)C(=O)N1C(=O)N(C)C[C@H]1C(=O)O,Potency,[1],inactive
same,Potency,[3],inactive
Nc1ccc(S(=O)(=O)NC(=O)c2ccccc2)cc1,Potency,[1],inactive
Cn1cc[nH]c1=S,Potency,[1],inactive
CCOC(CN1CCN(CC(C)C(=O)c2ccccc2)CC1)c1ccccc1 (stereo not given),Potency,[1],inactive
same,Potency,[2],inactive
same,Potency,[3],inactive
Nc1nc2c(ncn2CCC(CO)CO)c(=O)[nH]1,Potency,[1],inactive
same,Potency,[2],inactive
same,Potency,[3],inactive
C[C@]12CC[C@@H]3c4ccc(O)cc4CC[C@H]3[C@@H]1CC[C@@H]2OC(=O)CCC1CCCC1,Potency,[2],20 µM (active)
O=C(CCCN1CCN(c2ccccn2)CC1)c1ccc(F)cc1,Potency,[1],inactive
same,Potency,[2],inactive
same,Potency,[3],inactive
Oc1cn2c(n1)Nc1ccc(Cl)c(Cl)c1C2,Potency,[1],inactive
O=C(O)[C@H](O)c1ccccc1,Potency,[1],inactive
O=c1[nH]cnc2c1ncn2[C@@H]1O[C@H](CO)[C@@H](O)[C@H]1O,Potency,[1],inactive
same,Potency,[2],inactive
same,Potency,[3],inactive
N[C@@H](CSSC[C@H](N)C(=O)O)C(=O)O,"activity change, negative = inhibition",[1],4.84% [at 0.59 µM]
COc1ccc2c(c1)C(=O)N(CCc1ccc(S(=O)(=O)NC(=O)NC3CCCCC3)cc1)C(=O)C2(C)C,Potency,[4],27.8 µM (active)
same,Potency,[2],inactive
same,Potency,[5],31.2 µM (active)
CCCCN1CCCC[C@H]1C(=O)Nc1c(C)cccc1C,Potency,[1],inactive
same,Potency,[2],inactive
same,Potency,[3],inactive
Nc1ccc(S(=O)(=O)Nc2nccs2)cc1,Potency,[1],inactive
same,Potency,[3],inactive
Cc1cccc(C)c1NC(=O)CN(CC(=O)O)CC(=O)O,Potency,[1],inactive
Nc1ccc(S(=O)(=O)Nc2ccccc2)cc1,Potency,[1],inactive
COc1ccc2cc1Oc1ccc(cc1)C[C@H]1c3c(cc4c(c3Oc3cc5c(cc3OC)CCN(C)[C@@H]5C2)OCO4)CCN1C,Potency,[1],inactive
same,Potency,[2],inactive
same,Potency,[3],inactive
c1ccc(CN(CC2=NCCN2)c2ccccc2)cc1,Potency,[1],inactive
same,Potency,[2],inactive
same,Potency,[3],inactive
CCN(CC)C(=O)Nc1ccc(OCC(O)CNC(C)(C)C)c(C(C)=O)c1 (stereo not given),Potency,[1],inactive
same,Potency,[2],inactive
same,Potency,[3],inactive
